# Experimental data reported in PubChem BioAssay AID1463 (National Center for Advancing Translational Sciences (NCATS), 2008).
# About 2,600 (0.93%) of roughly 280,000 compounds were called active. About 8% were inconclusive and are not listed. Many of the other results were omitted from the sample, so actives are more common in it than they were. Values without a mark were called inactive. The call rests on the fitted dose curve; in most records, active means well fitted curve in the direction sought with a large enough effect; inconclusive means small, poorly fitted or top-dose-only effect; inactive means flat fitted curve, though single readings scatter.
# Test: Counterscreen qHTS for Inhibitors of Tau Fibril Formation, Fluorescence Polarization; further: nearly all actives have a fitted effect of over 55% in size
# Details: tau K18 P301L (four-repeat tau fragment) Alexa594 fluorescence, heparin fibrillization; series mostly up to 57.7 µM; activity change, negative = decrease: at the top concentration
# In short: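 Human K18 P301L tau (15 uM unlabeled plus 0.24 uM Alexa 594-labeled, final) in 100 mM sodium acetate pH 7 was mixed with compound and 20 uM heparin and incubated 6 hr at 37 C.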
# On the % scale 0 is the no-effect control and ±100 the full control effect; potency means the concentration at half of the fitted maximal effect; tags describe the fitted curve by direction and shape or compound fluorescence and quenching.
SMILES,"activity change, negative = decrease [%]",Potency
COc1ccc(NC(=O)CSc2nc3ccccc3[nH]2)cc1,-24.6,–
Nc1cccc(-c2cc(-c3ccccc3)nc(-c3cccc(N)c3)n2)c1,–,2.51 µM [quencher] (active)
Cc1[nH]c2ccccc2c1CCN(Cc1cccs1)C(=S)NC(C)(C)C,-17.2,–
CN(C)c1cccc(C(=O)Nc2nc3ccc(S(=O)(=O)NC(C)(C)C)cc3s2)c1,-26.9,–
CC(=O)OC1=C(C(C)=O)N(Cc2ccccc2)S(=O)(=O)c2ccccc21,-6.98,–
CCN1CCN(c2nc(Nc3cc(OC)ccc3OC)nc(Nc3cc(OC)ccc3OC)n2)CC1,–,28.2 µM [quencher] (active)
COc1ccc(NC(=O)CSc2nccn2C2CCCC2)cc1OC,-6.75,–
CCOC(=O)c1c(NC(=O)CSc2cn(CC)c3ccccc23)sc2c1CCC2,-27.5,–
CCn1cc(NC(=O)Nc2ccc(OC)c(OC)c2)c(C(N)=O)n1,-7.73,–
O=C(Nc1ccc(-c2csc(Nc3cccc(C(F)(F)F)c3)n2)cc1)c1cccc(C(F)(F)F)c1,–,5.01 µM [quencher] (active)
Cc1cc(N/N=C/c2ccccc2F)c2ccccc2n1,-9.11,–
O=C(NC1CC1)c1ccc2c(c1)NC(=O)c1ccccc1S2,-16.6,–
CCc1nc2ccc(C(=O)N3CCN(c4cc(Cl)ccc4C)CC3)cc2nc1CC,-16.5,–
CCCn1c2ccccc2c2cnn(CC(=O)N(CC)c3cc(C)ccc3C)c(=O)c21,-14.2,–
CCOc1ccc(CCNC(=O)c2ccc3c(c2)sc2nc(-c4ccc(F)cc4)cn23)cc1OCC,-23.8,–
Fc1ccc(CSc2nc(NCc3ccccc3)c3ccccc3n2)cc1,-11.1,–
O=C(N/N=C/c1c[nH]c2ccccc12)c1cc2ccccc2o1,-67.2,–
CCOC(=O)c1ccc(NC(=O)c2c(NCc3cccc(OC)c3)sc3c2CCC3)cc1,-12.9,–
COc1cccc(/C=N/NC(=O)c2[nH]nc3c2CCc2ccccc2-3)c1O,-12.7,–
COc1cccc(NC(=O)Nc2nnc(N3CCCCC3C)s2)c1 (configuration not stated),–,12.6 µM [quencher] (active)
Cc1cc(C)c(/C=C/c2onc(C)c2S(=O)(=O)N2CCC(C(=O)Nc3ccc(Cl)cc3C)CC2)c(C)c1,-5.75,–
Cc1ccc2c(=O)c(C(=O)c3ccc(Cl)cc3)cn(CC(=O)NC3CCCCC3)c2n1,-5.5,–
Cc1ccc(NC(=O)c2cc(-c3ccc(C)o3)nc3ccccc23)nc1,-11.4,–
CCC(=O)N1CCc2cc(CNS(=O)(=O)c3ccc(Br)s3)ccc21,-5.99,–
CC1CCN(S(=O)(=O)c2ccc3c(c2)N(CC(=O)NCCc2ccccc2)C(=O)CO3)CC1,-19.9,–

SMILES,"activity change, negative = decrease [%]",Potency
CCOc1ccc(CNC(=O)Cn2cc3c(n2)-c2c(oc(C(=O)N4CCCC4)c2C)CC3)cc1,-13.1,–
Cc1nc2c(-c3ccccc3)c(C)nn2c(C)c1CCC(=O)NCCc1ccccc1,-14.9,–
Cc1ccc(CSc2nc3ccsc3c(=O)n2CCC(C)C)cc1,-17,–
Fc1ccc2[nH]c3c(N4CCN(Cc5ccc6c(c5)OCO6)CC4)ncnc3c2c1,–,25.1 µM [quencher] (active)
COc1ccccc1CNC(=O)c1ccc(NC(=O)N2CC(C)Sc3ccccc32)cc1 (configuration not stated),-23.7,–
Cc1c(O)cc(O)c2c(=O)c(-c3ccc(O)cc3)coc12,1.54,–
COc1cc(/C=N/Nc2nc3ccccc3s2)ccc1O,–,12.6 µM [quencher] (active)
COc1ccccc1Nc1c2c(nc3ccc(NC(=O)/C=C/c4cc(OC)c(OC)c(OC)c4)cc13)CCCC2,–,10 µM [quencher] (active)
COc1ccc(CCNC(=O)c2ccc3c(c2)nc(C)n3-c2ccc(Br)cc2)cc1OC,-4.98,–
Oc1ccc2ccccc2c1C=Nc1ccccc1,-20.7,–
CCN(CC)c1ccc2c(Nc3ccccc3)c(C=O)c(=O)oc2c1,-7.21,–
COc1ccc(NC(=O)NC(C)c2c(-n3cccc3)sc(C)c2C)cc1OC (configuration not stated),–,15.8 µM [quencher] (active)
Oc1ccc(/C=N/N(Cc2ccccc2)c2ccccc2)cc1,–,15.8 µM [quencher] (active)
COc1ccc(Nc2ncnc3sc(-c4ccccc4)cc23)c(OC)c1,–,14.1 µM [quencher] (active)
Cc1cccc(Cn2c(CN3CCC(C(=O)NCc4ccccc4Cl)CC3)cc3ccccc32)c1,-1.33,–
O=C(Nc1ccc(F)cc1F)c1ccc2c(=O)n3c(nc2c1)CCCCC3,-19.9,–
Cc1cc(C)c(NC(=O)CN2C(=O)c3cccnc3Oc3ccc(Cl)cc32)c(C)c1,-15.1,–
Fc1ccc(CN2CCc3nc(Nc4ccccc4)ncc3C2)cc1F,-25.3,–
Cc1cccc(C(=O)N2c3nc(-c4ccco4)nn3C3(CCCCC3)[C@@H]3CCCC[C@@H]32)c1,-1.79,–
CCOc1ccccc1C(=O)NCc1ccc2c(c1)CCN2C(=O)c1ccc(F)cc1,-12.3,–
Cc1ccccc1CNC(=O)c1ccc(NC(=O)N2CCCCc3ccccc32)cc1,9.05,–
O=C(CCCN1C(=O)/C(=C\c2ccco2)SC1=S)Nc1cccc2ccccc12,-27.4,–
CCOCCc1nn2c(=O)cc(COC(=O)CNC(=O)c3ccc(C(C)(C)C)cc3)nc2s1,–,inactive
C/C(=N\Nc1cccc(C(=O)O)c1)c1ccc2c(c1)Nc1ccccc1S2,–,11.2 µM [quencher] (active)
CCOc1ccc(N(C)S(=O)(=O)c2cc(-c3cnc(C)o3)ccc2OC)cc1,-16.6,–

SMILES,"activity change, negative = decrease [%]",Potency
CCc1ccc(S(=O)(=O)Nc2cc3c(C(=O)OCc4ccccc4)c(C)oc3c3ccccc23)cc1,-17.9,–
CCCOc1ccc(-c2cccc(NS(=O)(=O)c3ccccc3)c2)nn1,-27.7,–
CCC(=O)Nc1c(C(=O)N2CCN(c3ccc(F)cc3)CC2)oc2ccccc12,-15,–
Cc1ccccc1Nc1nn2c(=O)c3ccc(C(=O)NCCc4ccc(Cl)cc4)cc3nc2s1,-23.6,–
COc1ccccc1CSc1nc2ccccc2[nH]1,-13.5,–
Cc1ccccc1CNC(=O)c1cccc(NC(=O)c2nsc3ccccc23)c1,-28.9,–
COc1ccc2nc(Nc3nc4ccc(NC(C)=O)cc4s3)sc2c1,–,12.6 µM [quencher] (active)
Cc1oc(-c2ccccc2)nc1Cn1c(SCc2cccc(C(F)(F)F)c2)nc2cccnc21,-22.8,–
COc1ccc(N=C(C)c2sc3ccccc3c2O)cc1,-23.8,–
O=c1oc2ccccc2cc1-c1csc(Nc2ccc(O)cc2)n1,–,14.1 µM [quencher] (active)
COc1ccc(C2CC(=O)Nc3cc(C)c(C)cc32)c(OC)c1OC (configuration not stated),-17.8,–
CCOC(=O)/C(=N\Nc1ccccc1[N+](=O)[O-])c1csc(Nc2ccccc2)n1,–,7.08 µM [quencher] (active)
COc1ccc(Cl)cc1NC(=O)c1sc2nc3c(cc2c1N)CN(C)CC3,–,10 µM [quencher] (active)
Cc1ccc(Nc2c3c(nc4ccccc24)CCC3)cc1,-9.23,–
Cc1csc(NC(=O)Nc2ccccc2[N+](=O)[O-])n1,-19.4,–
O=[N+]([O-])c1ccc(N/N=C/c2ccccc2)cc1,–,8.91 µM [quencher] (active)
Fc1ccc(-c2nn(-c3ccccc3Cl)c3c2cnc2ccccc23)cc1,-24.1,–
COc1cc(NS(=O)(=O)c2cccs2)cc(OC)c1,-14.8,–
O=[N+]([O-])c1cc(Br)c(O)c(/C=N/Nc2nc3ccccc3s2)c1,–,7.94 µM [quencher] (active)
Cc1ccc(Oc2c(C(F)(F)F)oc3c(CN4CCCCC4)c(O)ccc3c2=O)cc1,2.89,–
CCc1ccc(CNC(=O)c2ccc(CS(=O)c3ccc(Br)cc3)o2)cc1 (configuration not stated),-8.58,–
CN(C)c1ccc(/C=N/N(Cc2ccccc2)c2ccccc2)cc1,6.03,–
O=C(NCC(c1ccc2c(c1)OCO2)N1CCN(c2ccccc2)CC1)C(=O)Nc1ccccc1F (configuration not stated),-27.4,–
CCN(CC)c1ccc(NC(=O)CN2C(=O)c3cccnc3Oc3ccc(Cl)cc32)c(C)c1,-14,–
Cc1ccc(NC(=O)NC(C)c2c(-n3cccc3)sc(C)c2C)c(C)c1 (configuration not stated),-9.91,–

SMILES,"activity change, negative = decrease [%]",Potency
COc1cccc2sc(Nc3nc(C)c(C(C)=O)s3)nc12,-19.8,–
COc1ccc(OC)c(NC(=O)CN2CCCN(Cc3cc(C)ccc3C)S2(=O)=O)c1,-18.6,–
CCOC(=O)c1c(C)oc2nc(C)nc(N3CCN(c4ccc(OC)cc4)CC3)c12,-24.7,–
COc1ccccc1NC(=O)CSC1=Nc2ccccc2C2=NC(CC(=O)NCc3cccs3)C(=O)N12 (configuration not stated),-7.59,–
COc1cccc(CC(=O)Nc2ccc(-c3csc(C)n3)cc2)c1,-18.4,–
CCOc1ccc2nc(Nc3nc4ccc(NC(C)=O)cc4s3)sc2c1,–,15.8 µM [quencher] (active)
Cc1ccc(C)c(CNC(=O)c2cc3ccccn3n2)c1,-15.9,–
O=C(CC(c1cccs1)N1Cc2ccccc2C1=O)Nc1ccc(F)cc1F (configuration not stated),-7.54,–
CCOc1ccccc1CNC(=O)Nc1cn(CC(C)C)c(=O)c2ccccc12,-18.9,–
CCOC(=O)c1csc(NC(=O)Nc2cccc(OC)c2)n1,-1.36,–
CSc1nc(-c2ccccc2)nc(C(Cl)Cl)n1,-7.66,–
Cc1ccc(CN2CCc3nc(N4CCN(C)CC4)ncc3C2)cc1,-1.13,–
Cc1cc(Nc2ccccc2)n(CCC#N)n1,4.45,–
Cc1ccc(NC(=O)CSc2nc3ccccc3c3nc(CCn4cncc4C)nn23)cc1F,4.76,–
Cc1ccc(S(=O)(=O)NCc2nc3nc(C)cc(C)n3n2)cc1,-11,–
CCc1ccccc1NS(=O)(=O)c1ccc2nc(-c3ccccc3)[nH]c2c1,-6.34,–
O=C1c2ccccc2C2=Nc3ccccc3SC(c3ccccc3F)C12 (configuration not stated),–,5.62 µM [quencher] (active)
COc1ccc2nc(Nc3nc4cc5c(cc4s3)OCCO5)sc2c1,–,7.08 µM [quencher] (active)
Cc1ccc(Cl)cc1NC(=O)CCS(=O)(=O)c1ccc(Br)s1,-2.67,–
O=C(CC1N=C2c3ccccc3N=C(SCc3cccc(Cl)c3)N2C1=O)NCc1ccc2c(c1)OCO2 (configuration not stated),-27.4,–
CCN(c1ccc(Cl)cc1)S(=O)(=O)c1nnc(NC(=O)c2ccco2)s1,-2.62,–
Cc1c(C(=O)Nc2ccccc2)sc2nc3n(c(=O)c12)CCCCC3,-18.3,–
